Assay outcomes deposited in PubChem BioAssay by National Center for Advancing Translational Sciences (NCATS).
D1 antagonist = antagonists of human D1 dopamine receptor. AID 504652. activity change, negative = inhibition, % at 10 µM. P21728. actives 3.2% (n = 360,000). HEK293 TREx D1 cells, calcium flux, dopamine EC80; hits give low values; in the data active means activity change below about -30%; further: on the % scale 0 is the no-effect control and ±100 the full control effect
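Using tetracycline-induced force-coupled D1 Hek293 cells and a calcium dye, signals were followed for 180 s after compound, then for 180 s after EC80 dopamine, to detect inhibitors.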
D1 agonist = activates the human D1 dopamine receptor; P21728; HEK293 T-REx D1 cells, calcium flux, agonist mode; activation, % at 2 µM; actives 1% (n = 360,000); further: 0% is about no effect
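Inducible HEK293 T-REx D1 cells, force-coupled to calcium signalling, were plated at 4000 cells/well with tetracycline and held overnight at 30 C. After no-wash calcium dye loading, compound-evoked calcium rise over 180 s flagged agonists.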
TRHR agonist = TRH receptor (human) agonism. TRHR cells, calcium flux fluo-8, FDSS agonist mode. activation, % at 2 µM. actives 0.18% (n = 360,000). AID 493084; further: 0% is about no effect
Target sequence (P34981 whole entry, looked up): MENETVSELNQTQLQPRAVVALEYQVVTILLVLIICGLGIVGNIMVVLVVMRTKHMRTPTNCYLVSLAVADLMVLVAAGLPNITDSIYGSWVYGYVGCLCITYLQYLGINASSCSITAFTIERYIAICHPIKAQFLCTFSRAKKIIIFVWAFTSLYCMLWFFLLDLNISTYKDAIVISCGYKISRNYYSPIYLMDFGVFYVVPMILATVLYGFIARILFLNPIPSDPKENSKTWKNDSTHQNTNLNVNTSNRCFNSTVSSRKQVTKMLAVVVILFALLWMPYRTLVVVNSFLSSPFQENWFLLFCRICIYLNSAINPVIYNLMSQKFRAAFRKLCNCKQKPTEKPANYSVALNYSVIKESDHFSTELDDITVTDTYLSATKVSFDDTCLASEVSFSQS
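In this calcium-flux screen, cells bearing human TRHR are dye-loaded with fluo-8, baselined for 10 cycles, then exposed to library compounds; positive kinetic calcium responses during the agonist phase mark hits, with TRH as control.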
TRHR PAM = allosteric enhancers of human TRH receptor. P34981. TRHR cells, fluo-8 calcium fluorescence, EC20 TRH enhancement. enhancement, % at 2 µM. actives 0.66% (n = 360,000). AID 493056; in the data active means enhancement above about 30%; further: 0% is about no effect
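TRHR-expressing cells loaded with fluo-8 calcium dye were read kinetically (ex 480/em 530) during compound addition, then stimulated with an EC20 of TRH (10 nM final). Enhancement of the Gq-mediated intracellular calcium response was scored.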
D1 PAM = potentiators of human D1 dopamine receptor; AID 504651; actives 0.036% (n = 360,000); potentiation, % at 10 µM; HEK293 TREx D1 cells, calcium flux, dopamine EC20 potentiation; in the data active means potentiation above about 30%; further: 0% is about no effect
* hit, by the source's call; nt = no result given; ! = not confirmed by another sample. Compounds with a hit are over-represented: about 4.6% of the library has one in this group of screens. Unless noted, no stated cut-off is given here; in the data, active means activation above about 30%; inactive means the rest.

SMILES	D1 antagonist	D1 agonist	TRHR agonist	TRHR PAM	D1 PAM
CC(=O)c1c(C)oc2c1cc(NS(=O)(=O)c1ccc(Br)cc1)c1ccccc12	-32*	5	0	-7	2
CCc1ccc(CN2CCC(CO)(CC3CCCCO3)CC2)o1 (centres undefined)	-38*	4	1	1	-6
C=C(C)c1cccc(C(C)(C)NC(=O)N2CCC(C)CC2)c1	-43*	0	0	-9	-9
CCCCC1CCC(C(=O)N2CC(=O)Nc3ccc(C)cc3C2c2ccc(F)cc2)CC1 (centres undefined)	-53*	5	0	-6	0
O=C(Nc1nc2c(F)cc(F)cc2s1)c1ccc(S(=O)(=O)N2CCc3ccccc32)cc1	-7	4	1	2	-2
C/C(=N/NS(=O)(=O)c1cccc([N+](=O)[O-])c1)c1ccc2c(c1)OCO2	-27	8	0	-4	5
COc1ccc(C(=O)NCCCn2ccnc2)cc1	3	2	0	17	4
CCOC(=O)c1c(NC(=O)c2ccco2)sc2c1CCCCC2	5	3	1	1	-1
Cc1nc(N2CCN(Cc3ccccc3)CC2)nc2c1C(=O)CC(c1ccco1)C2 (centres undefined)	-32*	1	0	4	-3
Cc1ccc(C)c(OCC(=O)OCC(=O)Nc2c(C)nn(-c3ccccc3)c2C)c1	-2	6	0	-6	-4
CCOC(=O)C1=C(CN2CCN(c3ccccc3OC)CC2)NC(=O)NC1c1ccccc1 (centres undefined)	-32*	2	1	-1	-3
Cc1ccc(Cn2nc(C)c(NC(=O)C3(C)CC3(Br)Br)c2C)cc1 (centres undefined)	-38*	0	0	6	-4
COc1ccccc1-c1nc(-c2ccc(C)nc2OC)no1	-32*	6	-1	4	-2
CCOc1ccc(NS(=O)(=O)c2ccc(C(=O)NCc3ccccn3)cc2)cc1	8	33*	5	-2	-19
COc1ccc(-c2nnc(SCC(=O)Nc3ccc(C)cc3)n2C)cc1	-90*	0	0	-1	0
CCCn1cccc(C(=O)Nc2ccc(OC)cc2)c1=O	-3	3	0	1	-2
COc1cc(NC(=O)CCN2CCN(c3ccccc3F)CC2)cc(OC)c1	-42*	3	0	11	-11
Nc1c(-c2nc(-c3ccccc3Cl)no2)nnn1-c1ccccc1C(F)(F)F	-15	2	-1	9	-1
CCOc1ccc(-c2cc(CCCC(=O)NCCc3ccc(Cl)cc3)no2)cc1	-23	11	0	-5	0
Oc1ccc(C2CNCc3sccc32)cc1O (centres undefined)	-96*	92*	0	1	-4
Cc1cc(C)cc(NC(=O)CCCCCN2C(=O)[C@@H]3Cc4ccccc4CN3C2=O)c1	-40*	0	1	12	-4
COc1cc(C(CC(=O)NCc2ccccc2)N2Cc3ccccc3C2=O)cc(OC)c1OC (centres undefined)	0	4	-1	3	0
Cc1ccc(C)n1CCN1CCN(CC(=O)Nc2cc(C(F)(F)F)ccc2Cl)CC1	0	0	0	55*	-4
Cn1c(-c2c(N)n(C3CCCC3)c3nc4ccccc4nc23)nc2ccccc21	-16	53*	16	17	-5
Cc1cccc(/N=C/c2nc(-c3ccccc3Br)oc2O)n1	-14	-3	0	1	-1
SMILES	D1 antagonist	D1 agonist	TRHR agonist	TRHR PAM	D1 PAM
Cc1ccc(OCc2cc(C(=O)N3CCN(C)C[C@@H]3c3ccccc3)no2)cc1C	-31*	9	1	-3	-2
Cc1csc2c(N3CCN(S(=O)(=O)c4ccc(Cl)cc4)CC3)ncnc12	-35*	4	0	2	-3
COc1ccc(CN(C(=O)c2snc(C(N)=O)c2N)C(C(=O)NC2CCCC2)c2ccc(OC)c(OC)c2)cc1 (centres undefined)	-5	3	0	15	3
CCOCCCNC(=O)C(c1ccc(Cl)cc1)N(Cc1cccs1)C(=O)c1ccc(NC(C)=O)cc1 (centres undefined)	8	8	0	0	-1
CC(C)C(c1nnnn1C1CCCCC1)N1CCc2ccccc21 (centres undefined)	6	0	-1	0	2
O=c1cc(-c2ccc(F)cc2)nc(SCc2nc(-c3cccc(Cl)c3)no2)[nH]1	-2	1	-1	-6	-2
O=C(Cc1ccccc1)Nc1sc2c(c1C(=O)Nc1cccc(Cl)c1)CCCCC2	1	2	1	-4	4
CCOC(=O)C1=C(CN2CC(C)CC(C)C2)NC(=O)NC1c1ccc2c(c1)OCO2 (centres undefined)	20	31*	0	10	-2
CC(C)N1CCc2c(sc(NC(=O)c3cc4cc([N+](=O)[O-])ccc4s3)c2C(N)=O)C1	-14	35*	16	2	-1
CCOC(=O)Cn1c(=O)n(CC(=O)OCC)c2ccccc21	1	1	1	-4	1
Cc1cc(N2CCOCC2)nc(SCC(=O)c2ccccc2)n1	5	0	0	3	-3
CCOc1ccc(NC(=O)N2CCN(Cc3ccc4c(c3)OCO4)CC2)cc1	-78*	2	-2	1	-9
Nc1cc(N)nc(SCCOc2ccccc2F)n1	1	0	0	3	1
O=C(CCSCc1ccc(Cl)cc1)N1CCN(c2ccccc2F)CC1	-6	3	0	-2	-1
O=C(NCc1ccc(Cl)cc1Cl)C1CC(=O)N(Cc2ccccc2)C1 (centres undefined)	-31*	-2	1	-7	-2
Cc1ccccc1OCC(=O)Nc1ccc(S(=O)(=O)N(Cc2ccccc2)c2ccccc2)cc1	-51*	4	1	-3	1
CC(C)(C)NC(=O)C(c1ccccn1)N(C(=O)c1ccc2c(c1)OCCO2)C1CCCC1 (centres undefined)	-39*	0	0	5	-1
CCn1ccnc1CN1CCN(CC=C(C)C)C(CCO)C1 (centres undefined)	-10	0	0	31*	-4
COc1ccccc1Oc1ccc2c(c1)C(=O)N(c1cccc(O)c1)C2=O	-22	4	0	-12	-7
N#Cc1ccccc1Sc1ccccc1C(=O)OCC(N)=O	-5	3	1	4	2
Cc1occc(=O)c1OC(=O)Nc1ccc(Cl)c(Cl)c1	-47*	13	1	0	-20
COc1ccc(C(CCN2CCN(c3ccccc3)CC2)c2c(O)cc(OC)cc2OC)cc1 (centres undefined)	-84*	1	0	-5	-9
CC(C)c1ccc(S(=O)(=O)/N=C2\C=C(NS(=O)(=O)c3ccccc3)C(=O)c3ccccc32)cc1	-19	2	-1	21	-6
COCCNc1ncnc2c1[nH]c1ccccc12	-37*	9	0	-4	-15
